Measured values published in PubChem BioAssay AID2528 (National Center for Advancing Translational Sciences (NCATS), 2010).
Out of some 350,000 compounds screened, about 700 (0.2%) were called active. The sample as a whole holds a higher share of actives than the screen did. Values without a mark were called inactive. The call rests on the fitted dose curve; in most records, active means well fitted inhibition curve with a large enough effect; inconclusive means small, poorly fitted or top-dose-only effect; inactive means flat fitted curve, though single readings scatter.

Biological target: RecQ-like DNA helicase BLM (Homo sapiens) (UniProt P54132)
Sequence (P54132 whole entry, looked up): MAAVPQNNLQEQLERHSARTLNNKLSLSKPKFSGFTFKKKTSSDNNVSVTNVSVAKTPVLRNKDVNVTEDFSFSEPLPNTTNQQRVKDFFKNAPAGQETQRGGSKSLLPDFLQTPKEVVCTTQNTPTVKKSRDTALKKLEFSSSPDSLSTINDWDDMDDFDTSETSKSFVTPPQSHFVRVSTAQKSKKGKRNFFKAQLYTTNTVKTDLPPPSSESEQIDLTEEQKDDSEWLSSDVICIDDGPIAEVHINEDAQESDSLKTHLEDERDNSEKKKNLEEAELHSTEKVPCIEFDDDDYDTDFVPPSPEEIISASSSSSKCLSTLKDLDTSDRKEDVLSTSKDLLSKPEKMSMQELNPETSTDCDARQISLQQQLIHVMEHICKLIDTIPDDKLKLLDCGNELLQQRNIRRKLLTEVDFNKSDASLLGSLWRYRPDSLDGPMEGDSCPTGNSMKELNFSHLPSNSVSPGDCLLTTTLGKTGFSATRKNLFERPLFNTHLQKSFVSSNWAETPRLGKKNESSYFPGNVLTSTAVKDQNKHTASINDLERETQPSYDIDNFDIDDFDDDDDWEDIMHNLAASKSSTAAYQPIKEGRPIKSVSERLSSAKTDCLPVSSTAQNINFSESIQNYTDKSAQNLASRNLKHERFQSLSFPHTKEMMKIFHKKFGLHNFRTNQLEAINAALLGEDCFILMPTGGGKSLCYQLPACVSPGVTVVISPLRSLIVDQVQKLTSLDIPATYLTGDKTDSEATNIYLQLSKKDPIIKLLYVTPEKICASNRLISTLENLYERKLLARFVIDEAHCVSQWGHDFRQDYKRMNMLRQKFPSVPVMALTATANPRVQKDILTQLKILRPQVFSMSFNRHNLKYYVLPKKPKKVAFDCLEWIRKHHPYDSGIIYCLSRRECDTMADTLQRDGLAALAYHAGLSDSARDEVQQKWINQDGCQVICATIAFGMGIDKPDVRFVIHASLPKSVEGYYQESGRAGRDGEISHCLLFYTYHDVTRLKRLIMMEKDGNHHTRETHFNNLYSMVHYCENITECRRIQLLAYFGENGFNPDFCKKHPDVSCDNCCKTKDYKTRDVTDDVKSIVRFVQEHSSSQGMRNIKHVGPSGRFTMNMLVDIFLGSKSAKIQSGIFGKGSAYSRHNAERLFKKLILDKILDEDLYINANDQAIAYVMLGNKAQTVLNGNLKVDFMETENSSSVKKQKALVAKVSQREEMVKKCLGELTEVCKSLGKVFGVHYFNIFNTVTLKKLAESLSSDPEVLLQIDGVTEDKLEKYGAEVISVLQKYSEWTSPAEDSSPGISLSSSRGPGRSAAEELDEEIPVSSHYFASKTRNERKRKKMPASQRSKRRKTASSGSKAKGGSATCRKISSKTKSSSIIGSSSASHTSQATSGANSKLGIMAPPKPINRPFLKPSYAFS
Test: qHTS Assay for Inhibitors of Bloom's syndrome helicase (BLM); further: nearly all actives have a fitted effect of over 35% in size;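 on activity change, negative = inhibition: plate controls were vehicle for no effect and no enzyme for full effect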
Conditions: recombinant BLM DNA unwinding, fluorescence dequenching; series mostly up to 56.1 µM; activity change, negative = inhibition: at the top concentration
From the text: Survival of cells and the faithful propagation of the genome depend on elaborate mechanisms of detecting and repairing DNA damage. Treatment of advanced cancer relies on radiation therapy or chemotherapy, which kill cancer cells by causing extensive DNA damage. It is often found, that cancer cells develop resistance to therapy through enhanced activity of DNA repair functions; this has led to an increased interest in developing drugs that interfere with DNA repair, which could sensitize cancer cells to conventional therapy.
This validation qHTS assay pertains to human BLM, which is important in resolving abnormal DNA structures formed during replication or homologous recombination. Shutting down the expression of BLM leads to chromosomal instability and higher radiation sensitivity in cultured cells.
The validation assay was a fluorescence quenching based kinetic qHTS for BLM Helicase DNA unwinding. The activity was measured as ATP-dependent separation of a 20-bp DNA duplex extended by 30-nt single-stranded tails (forked duplex). The forked DNA substrate was tagged with rhodamine fluorophore (carboxytetramethyl rhodamine, TAMRA) and BHQ-2 (Black Hole Quencher 2) dark quencher. Strand separation results in an increase in the fluorescence of TAMRA (excitation 525 nm, emission 598 nm). This substrate construct operates in a red-shifted region where very few compound library members have been noted to fluoresce (PubChem AIDs 593 and 594). An additional feature of the assay is the inclusion of 2.5 ug/ml poly (dIdC), to reduce interference by compounds such as DNA intercalators, a major source of false inhibitors.
Ian Hickson, University of Oxford
Opher Gileadi, Structural Genomics Consortium, University of Oxford
Screening Center PI: Austin, C.P.
Screening Center: NIH Chemical Genomics Center [NCGC]
Three uL of reaction buffer (25 mM Tris-HCl (pH 8.0), 5 mM NaCl, 2 mM MgCl2, 1mM DTT, 0.01% Tween- 20, and 2.5 ug/ml poly(dI-dC), including enzyme (50 nM BLM), were dispensed into a 1536-well Greiner black assay plate via solenoid-valve based nanoliter dispensers. Compounds (23 nl each in columns 5-48) and control (23 nl each in column 2 as dose-response) were transferred via a Kalypsys pintool equipped with a 1536-pin array. The plates were incubated for 15 min at room temperature, and then 1 ul of substrates (200 nM DNA and 2 mM ATP, final concentrations) was added to start the reaction. The plate was transferred into a ViewLux high-throughput CCD imager where the reaction progress was measured in a discontinuous kinetic mode (two reads spaced 2 hours apart, with intermediate room temperature incubation of the covered assay plate) by using standard red-fluorescence optics (excitation filter 525 nm, emission filter 598 nm). Enzyme-free and vehicle (DMSO) controls were included for signal normalization.
Potency means the concentration at half of the fitted maximal effect.

SMILES	activity change, negative = inhibition	Potency
O=c1c(CCc2ccccc2)nc2cnc(N3CCNCC3)nc2n1Cc1cccs1	-4.03%	
CC(=O)N1CCC2(CCCN(Cc3ccc(C#N)cc3)C2)CC1	3.65%	
CC(=O)Oc1c2c(c3c(c1CC=C(C)C)O[C@@]14C(=CC5CC1C(C)(C)OC4(C/C=C(\C)C(=O)O)C5=O)C3=O)OC(C)(CCC=C(C)C)C=C2 (stereo partly drawn)	-15.4%	
Oc1ccc(N=Cc2sc3ccccc3c2Cl)cc1		20 µM (active)
COc1cc(OC)c(NC(=O)c2nc(-c3ccncc3)no2)cc1Cl	1.3%	
Cc1ccc(-c2ncc(Cl)cc2-c2ccc(S(C)(=O)=O)cc2)cn1	2.81%	
O=C(OCc1ccccc1)c1ccc(O)cc1	-3.18%	
O=C(O)c1cc(Cl)c(Cl)cc1C(=O)Nc1cccc2ncccc12	-9.89%	
O=c1cc(-c2ccc(O)cc2)oc2c(-c3cc(-c4cc(=O)c5c(O)cc(O)cc5o4)ccc3O)c(O)ccc12	0.459%	
Clc1ccccc1CSc1nnc(-c2ccco2)c(-c2ccco2)n1		14.1 µM (active)
CCOC(=O)c1c(C)[nH]c2c1-c1ccccc1C(=O)C2=O		2.82 µM (active)
CCOC(=O)c1c(N)n(-c2cccc(C)c2C)c2nc3ccccc3nc12	-6.93%	
CC(=O)OCC1OC(C#Cc2ccccc2Cl)C=CC1OC(C)=O (stereo not drawn)	2.5% [at 12.4 µM]	
COc1ccc(C2(C#N)CCC(C(=O)O)CC2)cc1OC1CCCC1 (stereo not drawn)	3.05%	
CCOC(=O)Cn1c(=O)sc2cccc(Cl)c21	0.848%	
CCOC(=O)C1CCCN(C(=O)c2ccc3c(c2)sc2nc(-c4ccc(CC)cc4)cn23)C1 (stereo not drawn)	-2.58%	
O=C(NCCSc1ccccc1)c1ccco1	-7.71%	
N#Cc1c(C(F)(F)F)cc(-c2cccs2)nc1N1CCCCC1	-2.96%	
O=C(Nc1cc(C(=O)Nc2ccc(S(=O)(=O)O)cc2)cc(C(=O)Nc2ccc(S(=O)(=O)O)cc2)c1)Nc1cc(C(=O)Nc2ccc(S(=O)(=O)O)cc2)cc(C(=O)Nc2ccc(S(=O)(=O)O)cc2)c1	-1.71%	
CC(C)C[C@@H](CC(=O)N[C@@H](CCC(=O)O)CC(=O)O)NC(=O)[C@@H]1CCCC[C@H]1NC(=O)C[C@@H](NC(=O)C[C@H](Cc1c[nH]c2ccccc12)NC(=O)[C@@H]1CCCC[C@H]1N)C(C)C	0.14%	
COc1ccc(NC(=O)CSc2nc(N)c(-c3ccccc3)c(=O)[nH]2)cc1	-0.862%	
COC(=O)C1(C)C=CCN1C(=O)c1ccccc1 (stereo not drawn)	-5.29%	

SMILES	activity change, negative = inhibition	Potency
COc1cccc(S(=O)(=O)NCc2ccc(C(=O)NCc3ccccn3)cc2)c1	0.376%	
CC1(C)C=CC(=O)[C@]2(C)C1CC(=O)[C@]1(C)C2CC[C@@]2(C)C(c3ccoc3)OC(=O)C3OC321 (stereo partly drawn)	0.499%	
COc1c(O)c2c(=O)cc(OC)c3c4c(OC)cc(=O)c5c(O)c(OC)c6c(c(c1C[C@@](C)(O)[C@H]6C(C)=O)c23)c54	-7.75%	
CC(C)Cn1c(N)c(C(=O)NCc2cccs2)c2nc3ccccc3nc21		31.6 µM (active)
CCc1c2c(nc3ccc(O)cc13)-c1cc3c(c(=O)n1C2)COC(=O)[C@]3(O)CC	2.37%	
C=C[C@](C)(O)CCC1C(=C)CCC2[C@@](C)(CO)CCC[C@@]12C (stereo partly drawn)	-2.39%	
CCOC(=O)c1c(C)[nH]c(C(=O)NCc2ccccc2OC)c1C	2.72%	
Cc1ccc(N=C2NC(=O)/C(=C/C=C/c3ccco3)S2)cc1C		11.2 µM (active)
CC1=C2[C@@H](O)[C@H]([C@@H](C)C(=O)NCCC(C)C)CC[C@@]2(C)C=CC1=O	-1.03%	
CC(C)=CC1C(C(=O)O)C1(C)C (stereo not drawn)	0.827%	
COc1ccc(-c2nc3ccc(C(=O)NCc4ccc(C)cc4)cc3nc2-c2ccc(OC)cc2)cc1	-3.72%	
COc1ccc(NC(=O)COc2ccc(C(=O)OCC(=O)N(C)C3CCS(=O)(=O)C3)cc2OC)cc1 (stereo not drawn)		inactive
COC(=O)C(C(=O)OC)[C@@H](NC=O)c1ccccc1	-1.06%	
O=C(CCOc1ccccc1)N(Cc1cccnc1)c1nc2ccc(Cl)cc2s1	-2.17%	
Cc1ccc(NS(=O)(=O)c2ccc(N/N=C/c3ccccc3OCC(=O)O)c([N+](=O)[O-])c2)c(C)c1		7.08 µM (active)
COC(=O)[C@@H]1C[C@@]2(O)[C@H](O)[C@H](O)[C@H](O)C[C@H]2N1CC1CCCCC1	-8.47%	
N#CCCn1c(=O)c(-c2cc(F)cc(F)c2)nc2cnc(Oc3ccccc3)nc21	-12.2%	
CCCC(=O)Nc1ccc(NC(=O)c2sc3ccccc3c2Cl)cc1	-4.36%	
COc1cccc(Nc2nc(N)c([N+](=O)[O-])c(NCc3ccco3)n2)c1		3.55 µM (active)
O=C(O)C[C@@H]1NC(=O)[C@H](Cc2ccccc2)NC1=O	0.405%	
CCc1ccc(NC(=O)c2cnc3c(-c4ccccc4)c(C)nn3c2C)cc1	-1.21%	
